# KB-3-1 cytotox: kills parental KB-3-1 adenocarcinoma cells. Potency, µM (top dose mostly 46.1 µM), hits mostly cytotoxic. KB-3-1 viability, CellTiter-Glo ATP luminescence, 72 h. AID 1347075. 1.4% of 400,000 active; note: % is set by controls: 0 for no effect and ±100 for the full control effect; nearly all actives have a fitted effect of over 60% in size
#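 Cells are dispensed, compounds pinned in, plates held at 37 °C for 72 h, then CellTiter-Glo is added and luminescence read after 10 minutes. Cell line: parental KB-3-1 in phenol-red-free DMEM, 10% FBS.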
# HT1080-NT tox: kills 2HG-producing HT-1080-NT fibrosarcoma cells. HT-1080-NT fibrosarcoma viability, CellTiter-Glo ATP luminescence, 48 h. 1.6% of 360,000 active. Potency, µM (top dose mostly 46.1 µM), without a hit: top-dose activity, negative = less viability, hits mostly cytotoxic. AID 686970;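 note: NT is the 2HG producing partner of a matched IDH1 knockdown line; 0% = DMSO-treated cells and -100% = media-only wells without cells; nearly all actives have a fitted effect of over 55% in size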
#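 Toxicity toward the 2HG-producing NT line was scored as %Activity, normalised to DMSO and no-cell wells, from CellTiter-Glo luminescence after 48 hours' treatment.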
# MCF10A rereplic: DNA re-replication induction in MCF 10a cells; MCF 10A DNA re-replication, Hoechst nuclear intensity, 48 h; Potency, µM (top dose mostly 46.1 µM), inactives show top-dose activity, positive = re-replication, actives largely listed as activators; 2.9% of 350,000 active; note: % of control where 0% means no effect; nearly all actives have a fitted effect of over 50% in size
# SW480 rerep: DNA re-replication induction in SW480 cells | AID 624297 | 1.8% of 340,000 active | Potency, µM (top dose mostly 46.1 µM), inactives show top-dose re-replication activation, hits mostly activators | SW480 DNA re-replication, Hoechst DNA content imaging, 48 h; note: % of control where 0% means no effect; nearly all actives have a fitted effect of over 55% in size
#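 Readout is total intensity of Hoechst-stained nuclei, excited at 405 nm and collected at 500-530 nm. Compound treatment lasted 48 hr at 37 C in 5% CO2 before staining.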
# KB-V1 MDR tox: KB-V1 MDR subline cytotoxicity; KB-V1 MDR cells viability, CellTiter-Glo, 72 h; Potency, µM (series often up to 46.1 µM), actives largely listed as cytotoxic; 3.4% of 400,000 active; note: % is set by controls: 0 for no effect and ±100 for the full control effect; nearly all actives have a fitted effect of over 60% in size
#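 qHTS viability screen in drug-selected KB-V1 MDR cells: 72 h compound treatment at 37 degrees C, ATP luminescence end point.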
# HT1080 IDH1KD tx: kills HT-1080 cells with IDH1 knockdown. HT-1080 IDH1 knockdown viability, ATP luminescence, 48 h. Potency, µM (highest dose often 46.1 µM), for inactives: at the top dose activity, negative = toxicity, usual class: cytotoxic. 2% of 360,000 active;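 note: 0% = DMSO wells and -100% = cell-free medium wells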
#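 Knockdown cells (IDH1KD HT-1080) received compounds 2 h after plating at 750 cells/well and were kept 48 h at 37 °C in 5% FBS RPMI. A CellTiter-Glo luminescence read gave % activity for curve fitting.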
# Starred values were filed as active, the others as inactive; i = inactive; ? = inconclusive; nt = no result given; [ ] = another dose, or the depositor's remark. Shown are actives, neighbours in structure and some others; about 7.9% of the full set was active somewhere. Calls come from the whole dose curve; as a rule, active = well fitted curve in the direction sought with a large enough effect; inconclusive = small, poorly fitted or top-dose-only effect, or another doubt; inactive = no such curve, though single readings can be large; an effect the other way counts as inactive or inconclusive. Potency is the fitted concentration of half-maximal effect.
SMILES,KB-3-1 cytotox,HT1080-NT tox,MCF10A rereplic,SW480 rerep,KB-V1 MDR tox,HT1080 IDH1KD tx
Cn1c(=O)n(C)c2cc(NC(=O)CCl)ccc21,4.61µM*,?,18.4µM*,?,16.4µM*,?
Cc1cccc(NC(=O)CSc2nnc([C@@H]3CCCN3C(=O)OC(C)(C)C)o2)c1C,20.6µM*,7.1%,5.5%,1.1%,?,6.7%
O=C(CN1C(=O)CCn2nc(-c3ccccc3)cc21)NCc1ccc(Cl)cc1,i,nt,nt,nt,i,nt
Cc1ccc(-c2nnc(SCC(=O)N/N=C/c3ccc(C)s3)n2-c2ccccc2)cc1,?,?,18.4µM*,?,20.6µM*,?
Cc1ccc(-n2cc(CN3CCN(c4ccccn4)CC3)c(-c3ccc(F)cc3)n2)cc1,?,10.5%,18.4µM*,?,?,?
COc1ccc(OC)c(NC(=O)N(C)CCc2c(C)nn(C)c2C)c1,i,nt,nt,nt,i,nt
Brc1ccc(NCc2cccc3ccccc23)nc1,i,-4.1%,?,11.7%,i,-4.3%
COc1cc(/C=C/c2ccc3cccc([N+](=O)[O-])c3n2)ccc1OCC#N,i,-19.6%,8.4%,-0.3%,i,-28.0%
COc1ccccc1Cn1c(CCCO)nc2ccccc21,i,-6.1%,5.1%,-3.1%,?,0.3%[9.24 µM]
Cc1[nH]nc2c1C(c1ccc(F)cc1)C(C#N)=C(N)O2 (centres undefined),i,-1.0%,0.0%,-0.8%,?,15.8%
CCn1cc(C(=O)OCC(=O)Nc2cc(OC)cc(OC)c2)c(=O)c2ccc(C)nc21,i,nt,nt,nt,i,nt
CCOc1ccc(NC(=O)CN(C)C(=O)c2cn(-c3ccc(C)cc3)nc2-c2cccc(OC)c2)cc1OCC,i,-4.2%,?,-4.6%,5.8µM*,-2.0%
Cc1cccc(Nc2nc(N)nc(CCl)n2)c1,?,3.66µM*,?,?,i,?
CCOC(=O)c1c(S(=O)(=O)N2CCCC(C(=O)Nc3ccc(OCC)cc3)C2)c(C)n(C)c1C (centres undefined),i,nt,nt,nt,i,nt
CCN(CCn1cccn1)Cc1nc(-c2ccccc2)no1,i,-0.3%,-1.4%,-2.2%,23.1µM*,-4.6%
CCC(C)c1ccc(S(=O)(=O)Nc2cccnc2)cc1 (centres undefined),i,-8.8%,1.9%,29.3%,i,?
Cc1cc(C)nc(SCC(=O)Nc2ccccc2[N+](=O)[O-])n1,i,3.7%,0.7%,-3.1%,23.1µM*,3.7%
Cc1cccn2c(=O)c3cc(C(=O)NCC4CCCO4)c(=N)n(C4CCCCC4)c3nc12 (centres undefined),i,-8.8%,18.4µM*,18.4µM*,i,-14.6%
O=C(CN(C(=O)c1ccc(Cl)cc1)C1CCCCC1)Nc1ccc(Cl)c([N+](=O)[O-])c1,i,?,7.3%,?,14.6µM*,?
O=S(=O)(c1ccccc1)c1nnn2c1nc(N1CCN(c3ccccc3)CC1)c1cc(Cl)ccc12,i,nt,nt,nt,i,nt
CCOC(=O)c1c(NC(=O)C(=O)N/N=C/c2ccccc2OC)sc2c1CCCCC2,?,-2.0%,14.5%,-1.3%,i,0.7%
COc1cc(/C=C/C(=O)NCCn2c(C)cc3ccccc32)cc(OC)c1OC,?,-11.4%,-4.0%,-4.6%,?,-7.6%
CCCCCCCCCCOC(=O)Cn1c(COc2ccccc2C)[n+](C)c2ccccc21,?,23.1µM*,?,?,i,11.6µM*
CC1(C(=O)Nc2ccc3c(c2)OCO3)CCN1C(=O)CCc1ccc(Cl)cc1Cl (centres undefined),i,-5.8%,nt,nt,i,-12.8%
CC1=Nc2cc(C(=O)NCC3CCCO3)ccc2Sc2ccc(C)cc21 (centres undefined),?,7.9%,2.06µM*,1.03µM*,i,?
SMILES,KB-3-1 cytotox,HT1080-NT tox,MCF10A rereplic,SW480 rerep,KB-V1 MDR tox,HT1080 IDH1KD tx
CCCCC(=O)NC(c1ccc(C(C)C)cc1)c1ccc2cccnc2c1O (centres undefined),?,?,18.4µM*,?,i,?
COc1ccc(C(=O)N(CCc2ccccc2)Cc2ccccc2)c(OC)n1,?,-19.7%,?,10.8%,8.2µM*,-3.8%
CCCOc1ccc(NC(=O)CC2C(=O)N(CC)C(=S)N2CCCN2CCN(Cc3ccccc3)CC2)cc1 (centres undefined),?,16.4µM*,?,?,?,16.4µM*
CCCN1C(=O)C2(c3ccccc31)c1c(oc3ccc(F)cc3c1=O)C(=O)N2CCCOC(C)C (centres undefined),i,nt,nt,nt,i,nt
COc1ccccc1N1CCN(C(=O)C2CCN(S(=O)(=O)c3cccs3)CC2)CC1,i,nt,nt,nt,i,nt
COc1ccc2[nH]c3c(C)c4ccncc4c(C)c3c2c1,18.4µM*,23.1µM*,-45.2%,-7.0%,8.2µM*,18.4µM*
Fc1cccc(Cl)c1CNc1n[nH]c(-c2ccco2)n1,i,nt,nt,nt,i,nt
O=C(O)CSc1ccn(Cc2ccccc2)c1,i,4.0%,nt,nt,i,12.3%
CN(Cc1ccc(F)cc1)C(=O)c1cccc(S(=O)(=O)N2CCN(c3ccc(F)cc3)CC2)c1,13µM*,?,6.9%,?,?,-15.9%
CCCCn1c(SCC(=O)c2cc(OC)ccc2OC)nc2cc(S(N)(=O)=O)ccc21,i,-7.5%,6.0%,-2.9%,i,-3.1%
CCOC(=O)c1c(NC(=O)Cc2cccs2)sc(C(=O)NC2CCCC2)c1C,i,?,24.9%,-9.0%,i,-21.7%
CC(O)(c1cccc(F)c1)c1nc(-c2cnc3ccccc3c2)cs1 (centres undefined),i,14.6µM*,nt,nt,?,?
CCOC(=O)c1c(C)[nH]c(C)c1S(=O)(=O)N1CCC(C(=O)Nc2ccc(OC)c(OC)c2)CC1,i,nt,nt,nt,?,nt
O=C(c1[nH]c(C(F)(F)F)nc1-c1ccccc1)N1CCN(c2ccccn2)CC1,?,?,nt,nt,?,23.1µM*
Cc1ccc(C(OCC(O)CNC(C)c2ccccc2)c2ccccc2)cc1 (centres undefined),i,14.6µM*,?,12.3%,?,18.4µM*
COc1cc2ncnc(NCc3ccc(C)o3)c2cc1OC,i,0.2%,-2.4%,-8.9%,i,0.5%
COc1ccc(NC(=S)N(CCC(C)C)C2CCN(C(C)C)CC2)cc1Cl,i,-19.3%,?,20.6µM*,i,-12.6%

# Assay outcomes: PubChem, National Center for Advancing Translational Sciences (NCATS)
